Numbering of substitutions follows the chain as printed.

Among the targets are PITX2 (Homo sapiens, UniProt Q99697 72-157); SHOX (Homo sapiens, UniProt O15266 103-189, R173C); MSX2 (Homo sapiens, UniProt P35548 130-214, R199I).
Common to all, as to test: PBM; 200 nM protein, PBS
Common to all, as to settings: dsDNA, one strand shown

In test [1] the target is PRRX1 (Homo sapiens, UniProt P54821 80-166, F113S).
In test [2] the target is HOXA2 (Homo sapiens, UniProt O43364 129-215, R185T).
Test [3] has as its target ALX1 (Homo sapiens, UniProt Q15699 118-204, L144V).
Test [4] has as its target ALX3 (Homo sapiens, UniProt O95076 139-225, N203Q).
Test [5] deals with HOXA2 (Homo sapiens, UniProt O43364 129-215, R185K).
Chain of HOXA2 (Homo sapiens, UniProt O43364 129-215, R185K) (O43364 129-215 R185K): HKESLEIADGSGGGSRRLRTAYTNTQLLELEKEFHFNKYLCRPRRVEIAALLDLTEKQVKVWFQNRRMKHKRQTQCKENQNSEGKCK
For test [6], the target named is ALX1 (Homo sapiens, UniProt Q15699 118-204, L144R).
Chain of ALX1 (Homo sapiens, UniProt Q15699 118-204, L144R) (Q15699 118-204 L144R): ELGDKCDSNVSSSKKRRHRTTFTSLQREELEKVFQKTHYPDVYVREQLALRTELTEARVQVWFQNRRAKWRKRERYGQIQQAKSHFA
The target of test [7] is ALX3 (Homo sapiens, UniProt O95076 139-225).
Chain of ALX3 (Homo sapiens, UniProt O95076 139-225) (O95076 139-225): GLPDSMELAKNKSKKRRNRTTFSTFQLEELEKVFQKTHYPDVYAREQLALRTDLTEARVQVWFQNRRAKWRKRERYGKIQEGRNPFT
For test [8], the target named is VAX1 (Homo sapiens, UniProt Q5SQQ9 86-172).
Chain of VAX1 (Homo sapiens, UniProt Q5SQQ9 86-172) (Q5SQQ9 86-172): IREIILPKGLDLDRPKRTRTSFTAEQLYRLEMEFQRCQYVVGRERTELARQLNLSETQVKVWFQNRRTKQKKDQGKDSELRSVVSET
The target of test [9] is ALX3 (Homo sapiens, UniProt O95076 139-225, L168Q).
Chain of ALX3 (Homo sapiens, UniProt O95076 139-225, L168Q) (O95076 139-225 L168Q): as the sequence (O95076 139-225) above, with L30Q counted along it
The target of test [10] is ALX3 (Homo sapiens, UniProt O95076 139-225, L168V).
Chain of ALX3 (Homo sapiens, UniProt O95076 139-225, L168V) (O95076 139-225 L168V): as the sequence (O95076 139-225) above, with L30V counted along it
In test [11] the target is VAX1 (Homo sapiens, UniProt Q5SQQ9 86-172, T142I).
Chain of VAX1 (Homo sapiens, UniProt Q5SQQ9 86-172, T142I) (Q5SQQ9 86-172 T142I): as the sequence (Q5SQQ9 86-172) above, with T57I counted along it
For test [12], the target named is HOXA2 (Homo sapiens, UniProt O43364 129-215, Y150S).
Chain of HOXA2 (Homo sapiens, UniProt O43364 129-215, Y150S) (O43364 129-215 Y150S): as the sequence (O43364 129-215 R185K) above, with Y22S, K57R counted along it
In test [13] the target is ALX1 (Homo sapiens, UniProt Q15699 118-204).
Chain of ALX1 (Homo sapiens, UniProt Q15699 118-204) (Q15699 118-204): as the sequence (Q15699 118-204 L144R) above, with R27L counted along it
Test [14] addresses ALX3 (Homo sapiens, UniProt O95076 139-225, N203S).
The target of test [15] is PRRX1 (Homo sapiens, UniProt P54821 80-166).
Chain of PRRX1 (Homo sapiens, UniProt P54821 80-166) (P54821 80-166): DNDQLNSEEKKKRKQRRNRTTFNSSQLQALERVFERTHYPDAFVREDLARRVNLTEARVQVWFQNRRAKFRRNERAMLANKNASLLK
Test [16] has as its target HOXA2 (Homo sapiens, UniProt O43364 129-215).
The target in test [17] is VAX1 (Homo sapiens, UniProt Q5SQQ9 86-172, K157R).
Chain of VAX1 (Homo sapiens, UniProt Q5SQQ9 86-172, K157R) (Q5SQQ9 86-172 K157R): as the sequence (Q5SQQ9 86-172) above, with K72R counted along it
The target of test [18] is T1, NKX2-6 (Homo sapiens, UniProt A6NCS4 118-204).
T1 sequence: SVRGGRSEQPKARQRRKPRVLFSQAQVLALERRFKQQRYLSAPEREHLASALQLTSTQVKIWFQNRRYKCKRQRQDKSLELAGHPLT

Test [19] has as its target T2, NKX2-6 (Homo sapiens, UniProt A6NCS4 118-204, F151L).
T2 sequence: T1 sequence with F34L

The target in test [20] is HOXD13 (Homo sapiens, UniProt P35453 263-343, T313R).
Chain of HOXD13 (Homo sapiens, UniProt P35453 263-343, T313R) (P35453 263-343 T313R): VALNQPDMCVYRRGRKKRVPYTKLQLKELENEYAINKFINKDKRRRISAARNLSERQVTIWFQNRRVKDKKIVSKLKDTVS
For test [21], the target named is HOXD13 (Homo sapiens, UniProt P35453 263-343).
Chain of HOXD13 (Homo sapiens, UniProt P35453 263-343) (P35453 263-343): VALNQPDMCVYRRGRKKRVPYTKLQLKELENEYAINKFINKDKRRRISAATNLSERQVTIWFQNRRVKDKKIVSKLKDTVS
The target in test [22] is HOXD13 (Homo sapiens, UniProt P35453 263-343, T313A).
Chain of HOXD13 (Homo sapiens, UniProt P35453 263-343, T313A) (P35453 263-343 T313A): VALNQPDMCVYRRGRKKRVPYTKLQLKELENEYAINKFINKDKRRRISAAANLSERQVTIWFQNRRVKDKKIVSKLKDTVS
Test [23] concerns the target NKX3-2 (Homo sapiens, UniProt P78367 192-278, P234S).
The target in test [24] is NKX3-2 (Homo sapiens, UniProt P78367 192-278).
Chain of NKX3-2 (Homo sapiens, UniProt P78367 192-278) (P78367 192-278): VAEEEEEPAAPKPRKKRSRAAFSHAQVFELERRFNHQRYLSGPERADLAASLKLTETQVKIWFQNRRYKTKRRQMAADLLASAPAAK
Another test concerns the target T3, PAX4 (Homo sapiens, UniProt O43316 9-242, R227W).
T3 sequence: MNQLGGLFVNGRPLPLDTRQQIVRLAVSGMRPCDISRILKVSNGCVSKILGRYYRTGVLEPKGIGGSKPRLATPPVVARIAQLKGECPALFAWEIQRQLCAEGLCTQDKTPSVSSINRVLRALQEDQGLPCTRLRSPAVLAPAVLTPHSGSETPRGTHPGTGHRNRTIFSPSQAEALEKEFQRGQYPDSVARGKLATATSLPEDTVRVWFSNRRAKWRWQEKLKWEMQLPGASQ

Chain of PRRX1 (Homo sapiens, UniProt P54821 80-166, F113S) (P54821 80-166 F113S): as the sequence (P54821 80-166) above, with F34S counted along it
Chain of SHOX (O15266 103-189 R173C): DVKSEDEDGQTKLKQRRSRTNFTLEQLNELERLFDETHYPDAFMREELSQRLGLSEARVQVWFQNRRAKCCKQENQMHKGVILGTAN
Chain of HOXA2 (Homo sapiens, UniProt O43364 129-215) (O43364 129-215): as the sequence (O43364 129-215 R185K) above, with K57R counted along it
Chain of HOXA2 (Homo sapiens, UniProt O43364 129-215, R185T) (O43364 129-215 R185T): as the sequence (O43364 129-215 R185K) above, with K57T counted along it
Chain of ALX3 (Homo sapiens, UniProt O95076 139-225, N203S) (O95076 139-225 N203S): as the sequence (O95076 139-225) above, with N65S counted along it
Chain of ALX1 (Homo sapiens, UniProt Q15699 118-204, L144V) (Q15699 118-204 L144V): as the sequence (Q15699 118-204 L144R) above, with R27V counted along it
Chain of NKX3-2 (Homo sapiens, UniProt P78367 192-278, P234S) (P78367 192-278 P234S): as the sequence (P78367 192-278) above, with P43S counted along it
Chain of MSX2 (P35548 130-214 R199I): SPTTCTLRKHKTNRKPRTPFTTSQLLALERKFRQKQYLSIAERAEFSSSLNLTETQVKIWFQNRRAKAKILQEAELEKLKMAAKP
Chain of ALX3 (Homo sapiens, UniProt O95076 139-225, N203Q) (O95076 139-225 N203Q): as the sequence (O95076 139-225) above, with N65Q counted along it

Consider CCGGCCAG, for which the binding signal in the test with PRRX1 [1] was 8.97 upbm affinity estimate (log intensity, higher = more binding, comparable within an allelic series); with HOXA2 [2] it was 7.26 upbm affinity estimate (log intensity, higher = more binding, comparable within an allelic series); with ALX1 [3], 6.59 upbm affinity estimate (log intensity, higher = more binding, comparable within an allelic series); in the test with ALX3 [4], 7.68 upbm affinity estimate (log intensity, higher = more binding, comparable within an allelic series); in the test with PITX2, 7.87 upbm affinity estimate (log intensity, higher = more binding, comparable within an allelic series); in the test with HOXA2 [5], 9.96 upbm affinity estimate (log intensity, higher = more binding, comparable within an allelic series). Besides, the binding signal was 6.61 upbm affinity estimate (log intensity, higher = more binding, comparable within an allelic series) in the test with ALX1 [6]; 7.75 upbm affinity estimate (log intensity, higher = more binding, comparable within an allelic series) with ALX3 [7]; 6.85 upbm affinity estimate (log intensity, higher = more binding, comparable within an allelic series) with VAX1 [8]; 7.66 upbm affinity estimate (log intensity, higher = more binding, comparable within an allelic series) with ALX3 [9]; 7.61 upbm affinity estimate (log intensity, higher = more binding, comparable within an allelic series) with ALX3 [10]; 6.97 upbm affinity estimate (log intensity, higher = more binding, comparable within an allelic series) with VAX1 [11]. For the same sequence, the binding signal in the test with HOXA2 [12] was 10.3 upbm affinity estimate (log intensity, higher = more binding, comparable within an allelic series); in the test with ALX1 [13], 6.55 upbm affinity estimate (log intensity, higher = more binding, comparable within an allelic series); with ALX3 [14] it was 7.66 upbm affinity estimate (log intensity, higher = more binding, comparable within an allelic series); in the test with PRRX1 [15], 9.42 upbm affinity estimate (log intensity, higher = more binding, comparable within an allelic series); with HOXA2 [16], 7.18 upbm affinity estimate (log intensity, higher = more binding, comparable within an allelic series); with VAX1 [17], 6.86 upbm affinity estimate (log intensity, higher = more binding, comparable within an allelic series).

With AATTATGC, the binding signal in the test with PRRX1 [1] is 11.1 upbm affinity estimate (log intensity, higher = more binding, comparable within an allelic series); in the test with SHOX it was 9.27 upbm affinity estimate (log intensity, higher = more binding, comparable within an allelic series).

As to ACTTTAAG, the binding signal in the test with PRRX1 [1] was 10.1 upbm affinity estimate (log intensity, higher = more binding, comparable within an allelic series); with NKX2-6 [18], 12.5 upbm affinity estimate (log intensity, higher = more binding, comparable within an allelic series); with NKX2-6 [19], 10.3 upbm affinity estimate (log intensity, higher = more binding, comparable within an allelic series); with PRRX1 [15], 10.8 upbm affinity estimate (log intensity, higher = more binding, comparable within an allelic series).

With GGCCTACC, the binding signal with PRRX1 [1] was 9.31 upbm affinity estimate (log intensity, higher = more binding, comparable within an allelic series); with HOXD13 [20] it was 9.55 upbm affinity estimate (log intensity, higher = more binding, comparable within an allelic series); in the test with HOXD13 [21], 9.49 upbm affinity estimate (log intensity, higher = more binding, comparable within an allelic series); with HOXD13 [22] it was 9.59 upbm affinity estimate (log intensity, higher = more binding, comparable within an allelic series); with PRRX1 [15], 9.37 upbm affinity estimate (log intensity, higher = more binding, comparable within an allelic series).

With GCTCGGCC, the binding signal with PRRX1 [1] was 9.12 upbm affinity estimate (log intensity, higher = more binding, comparable within an allelic series); with HOXA2 [2], 7.15 upbm affinity estimate (log intensity, higher = more binding, comparable within an allelic series); in the test with HOXD13 [20], 9.46 upbm affinity estimate (log intensity, higher = more binding, comparable within an allelic series); with HOXA2 [5], 10.3 upbm affinity estimate (log intensity, higher = more binding, comparable within an allelic series); with HOXD13 [21], 9.56 upbm affinity estimate (log intensity, higher = more binding, comparable within an allelic series); with HOXD13 [22], 9.62 upbm affinity estimate (log intensity, higher = more binding, comparable within an allelic series). Further, the binding signal with HOXA2 [12] is 10.3 upbm affinity estimate (log intensity, higher = more binding, comparable within an allelic series); with NKX3-2 [23], 10.3 upbm affinity estimate (log intensity, higher = more binding, comparable within an allelic series); with PRRX1 [15], 9.13 upbm affinity estimate (log intensity, higher = more binding, comparable within an allelic series); in the test with HOXA2 [16], 6.97 upbm affinity estimate (log intensity, higher = more binding, comparable within an allelic series); with NKX3-2 [24] it was 10.3 upbm affinity estimate (log intensity, higher = more binding, comparable within an allelic series).

Regarding ACGTTGCG, the binding signal was 9.5 upbm affinity estimate (log intensity, higher = more binding, comparable within an allelic series) with PRRX1 [1]; 7.94 upbm affinity estimate (log intensity, higher = more binding, comparable within an allelic series) in the test with PITX2; 9.22 upbm affinity estimate (log intensity, higher = more binding, comparable within an allelic series) with PRRX1 [15].

Consider AATTATAG, for which the binding signal with PRRX1 [1] is 11.2 upbm affinity estimate (log intensity, higher = more binding, comparable within an allelic series); with MSX2 it was 12.2 upbm affinity estimate (log intensity, higher = more binding, comparable within an allelic series); with SHOX it was 9.23 upbm affinity estimate (log intensity, higher = more binding, comparable within an allelic series); with ALX3 [10], 9.73 upbm affinity estimate (log intensity, higher = more binding, comparable within an allelic series); with PAX4, 10.9 upbm affinity estimate (log intensity, higher = more binding, comparable within an allelic series).
